# Source: PubChem BioAssay AID1529 (NMMLSC, 2009)
# The whole screen tested about 290,000 compounds, of which about 4,200 (1.4%) were called active. The entries come from a sample that favours actives as a whole. A number with no mark means an inactive call.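 How the source made its calls: active means binding response more than 3 SD above or below the average of its plate-row segment, actives on both sides; inconclusive means wells at one plate position flagged as instrument error; inactive means the rest.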
# Target: Mitogen-activated protein kinase kinase kinase 3 (Homo sapiens) (UniProt Q99759)
# Sequence (Q99759 whole entry, looked up): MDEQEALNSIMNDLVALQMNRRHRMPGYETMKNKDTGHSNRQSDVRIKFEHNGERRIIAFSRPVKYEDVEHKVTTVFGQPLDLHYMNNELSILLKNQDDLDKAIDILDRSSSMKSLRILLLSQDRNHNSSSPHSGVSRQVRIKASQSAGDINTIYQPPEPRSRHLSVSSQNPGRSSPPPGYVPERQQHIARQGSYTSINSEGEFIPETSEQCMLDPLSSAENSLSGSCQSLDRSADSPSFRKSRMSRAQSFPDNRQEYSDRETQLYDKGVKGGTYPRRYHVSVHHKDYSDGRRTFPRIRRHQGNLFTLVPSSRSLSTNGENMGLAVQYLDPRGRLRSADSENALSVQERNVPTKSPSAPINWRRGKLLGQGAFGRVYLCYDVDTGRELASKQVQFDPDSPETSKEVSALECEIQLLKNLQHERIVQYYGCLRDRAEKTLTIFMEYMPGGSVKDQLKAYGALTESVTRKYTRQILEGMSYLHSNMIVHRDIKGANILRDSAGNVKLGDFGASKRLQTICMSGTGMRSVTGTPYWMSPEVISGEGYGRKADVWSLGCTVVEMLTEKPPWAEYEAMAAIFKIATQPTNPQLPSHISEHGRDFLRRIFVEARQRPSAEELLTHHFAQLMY
# Assay: compounds raising or lowering MEK5 association with MEKK3 PB1 – biochemical, wildtype MEKK3, multiplex bead flow cytometry, Alexa488-MEK5, primary screen (AID 1529);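 further: Alexa488 bead fluorescence after subtracting the streptavidin-only scavenger bead signal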
# Details: bead-based flow cytometry, Alexa488-MEK5 binding to MEKK3; at 10 µM; actives lie on both sides; 0 = blocked by unlabeled MEK5, 100 = vehicle
row,Structure (SMILES),binding response (% of control)
1,Cc1ccc(CSc2nsc(C)c2C#N)cc1,103%
2,O=C(O)CC(Cc1ccccc1)C(=O)Nc1ccc([N+](=O)[O-])cc1 (stereo unspecified),128% (active)
3,CCOC(=O)c1sc2nc(C)nc(SCC(N)=O)c2c1C,132% (active)
4,COc1ccc(CNc2ncnc3ccccc23)cc1,100%
5,O=S(=O)(c1ccccc1)c1nc(Cc2ccccc2)oc1N1CCOCC1,98%
6,CC(C)(C)NC(=O)c1ccc(Cn2cc(C(F)(F)F)ccc2=O)cc1,100%
7,O=C(Nc1ccc2c(c1)CCC2)c1ccc(Br)s1,86%
8,Cc1ccc(Nc2nc(CSc3nnc(-c4ccncc4)n3-c3ccccc3C)cs2)cc1,138% (active)
9,c1ccc(-c2nnc(SCc3nc4ccccc4[nH]3)o2)cc1,98%
10,CCOC(=O)Cc1csc(NC(=O)CSc2ccc(Br)cc2)n1,107%
11,Cc1ccc(-n2nc(C)c(/C=N/NC(=O)c3cccs3)c2Cl)cc1,106%
12,CC(C)c1cc(C(N)=O)c(NC(=O)c2cccc(COc3ccc(Br)cc3)c2)s1,104%
13,COC(=O)c1cc(C(=O)OC)cc(N2C(=O)CC(N3CCN(c4ccccc4)CC3)C2=O)c1 (stereo unspecified),103%
14,O=C(Nc1ccc(S(=O)(=O)Nc2ccccn2)cc1)c1ccccc1,97%
15,CC(=O)O[C@H]1c2ccccc2-c2ccccc2[C@@H]1OC(C)=O,104%
16,CCC(C)OC(=O)C(C)Oc1ccc(-c2ccccc2)cc1 (stereo unspecified),2% [inhibitor] (active)
17,CCOCCCN(C)C1CCN(C(=O)c2oc3ccccc3c2NC(=O)Cc2cccc([N+](=O)[O-])c2)CC1,99%
18,Cn1nccc1C(=O)NC1CCCc2c1cnn2-c1ccccc1F (stereo unspecified),101%
19,CCCCc1nnc(NC(=O)CSc2nc(C)cc(=O)[nH]2)s1,98%
20,CC(=O)Nc1ccc(C(=O)Nc2nc(-c3cc(C)n(Cc4ccccc4)c3C)cs2)cc1,131% (active)
21,Cc1cc2cc(CNC(=O)c3ccc(S(=O)(=O)N4CCOCC4)cc3)ccc2[nH]1,94%
22,CCCOc1ccc(C(=O)NCCc2ccccc2)cc1,97%
23,COc1ccccc1CC(=O)Nc1ccc([N+](=O)[O-])cc1OC,139% (active)
24,c1ccc(-c2cnc(CN3CCN(c4ccccc4)CC3)o2)cc1,101%
25,CC1(C)C2CC[C@]3(C)C(CC=C4[C@@H]5C[C@@](C)(CO)CC[C@]5(C(=O)O)CC[C@]43C)[C@@]2(C)CC[C@@H]1O (stereo partly specified),105%
26,CCOC(=O)c1ccccc1NC(=O)c1c(N)n(C)c(=O)[nH]c1=O,103%
